# Data from the supplement of paper PMC10849652.
# About 8,800 targets were measured; listed, in parts, are those with a hit and a random draw of the rest. About 0.5% of all pairs of compound and target were hits. Values without a mark were called inactive.
# Tests used:
# Assay in all cases: log2 fold change, soluble protein after heating vs DMSO (PISA); higher = thermal stabilisation; K562 lysate, 10 uM; active = over 0.2 and 3.5 SD of the protein, either way, in both replicates (recomputed)
# [1] = compound: NCC(=O)Nc1ccc(-n2nc(C(F)(F)F)cc2-c2ccc3c(ccc4ccccc43)c2)cc1
# In short: (§1)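 A 30 min treatment with 10 μM compound was applied to crude K562 extract at 1 mg/mL protein in PBS pH 7.4 with 1 mM MgCl2. Heating for 3 min spanned 48°C-58°C, after which aliquots were pooled, adjusted to 0.5% NP-40 at 4°C and spun at 21,000xg for 90 min. TMTpro 16plex LC-MS/MS of the supernatant, with channel sums equalised, gave values recorded as log-two fold change in thermal stability against solvent controls, from duplicates.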
# [2] = compound: O=C(CCCCCCC(=O)Nc1ccccc1)NO [vorinostat]
# In short: as §1
# [3] = compound: O=C(O)c1ccc2c(c1)nc(Nc1cccc(Cl)c1)c1ccncc12 [silmitasertib]
# In short: as §1
# [4] = compound: O=C1NC(=O)C(c2cnc3ccccn23)=C1c1cn2c3c(cc(F)cc13)CN(C(=O)N1CCCCC1)CC2
# In short: as §1
# [5] = compound: c1cn2cc(-c3ccc4cn[nH]c4c3)nc(Nc3ccc(N4CCOCC4)cc3)c2n1 [entospletinib]
# In short: as §1
# Chain of UniProt Q96RR4 (Q96RR4 whole entry, looked up): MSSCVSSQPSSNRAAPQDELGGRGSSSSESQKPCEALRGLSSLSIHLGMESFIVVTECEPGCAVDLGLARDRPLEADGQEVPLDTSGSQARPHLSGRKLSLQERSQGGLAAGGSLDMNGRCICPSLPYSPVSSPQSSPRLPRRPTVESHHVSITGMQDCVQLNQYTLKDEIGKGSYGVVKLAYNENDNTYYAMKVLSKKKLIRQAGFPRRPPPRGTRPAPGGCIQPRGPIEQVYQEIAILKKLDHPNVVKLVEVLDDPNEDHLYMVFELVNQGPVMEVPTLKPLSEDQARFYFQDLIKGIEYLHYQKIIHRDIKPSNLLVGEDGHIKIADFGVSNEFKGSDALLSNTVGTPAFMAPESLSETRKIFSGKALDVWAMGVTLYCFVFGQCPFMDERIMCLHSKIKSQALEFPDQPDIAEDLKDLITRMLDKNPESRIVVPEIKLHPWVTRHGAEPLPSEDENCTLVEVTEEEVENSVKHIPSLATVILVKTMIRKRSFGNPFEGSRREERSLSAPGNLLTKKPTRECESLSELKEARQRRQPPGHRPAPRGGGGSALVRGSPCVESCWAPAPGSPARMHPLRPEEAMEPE
# Chain of UniProt O95319 (O95319 whole entry, looked up): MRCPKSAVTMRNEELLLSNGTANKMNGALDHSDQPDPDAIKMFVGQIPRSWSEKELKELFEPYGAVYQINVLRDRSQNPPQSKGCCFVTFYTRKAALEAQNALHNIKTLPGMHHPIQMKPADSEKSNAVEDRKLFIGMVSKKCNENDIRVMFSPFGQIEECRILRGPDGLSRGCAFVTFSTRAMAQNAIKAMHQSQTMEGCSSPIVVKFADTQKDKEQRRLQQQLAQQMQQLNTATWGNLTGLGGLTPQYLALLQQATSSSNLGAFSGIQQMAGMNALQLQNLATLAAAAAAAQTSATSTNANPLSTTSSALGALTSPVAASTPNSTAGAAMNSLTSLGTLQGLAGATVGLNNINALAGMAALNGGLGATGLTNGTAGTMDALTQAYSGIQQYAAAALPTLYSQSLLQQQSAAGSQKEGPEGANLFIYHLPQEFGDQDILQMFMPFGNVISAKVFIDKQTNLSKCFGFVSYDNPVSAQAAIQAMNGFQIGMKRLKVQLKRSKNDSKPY
# Chain of UniProt Q13315 (Q13315 whole entry, looked up): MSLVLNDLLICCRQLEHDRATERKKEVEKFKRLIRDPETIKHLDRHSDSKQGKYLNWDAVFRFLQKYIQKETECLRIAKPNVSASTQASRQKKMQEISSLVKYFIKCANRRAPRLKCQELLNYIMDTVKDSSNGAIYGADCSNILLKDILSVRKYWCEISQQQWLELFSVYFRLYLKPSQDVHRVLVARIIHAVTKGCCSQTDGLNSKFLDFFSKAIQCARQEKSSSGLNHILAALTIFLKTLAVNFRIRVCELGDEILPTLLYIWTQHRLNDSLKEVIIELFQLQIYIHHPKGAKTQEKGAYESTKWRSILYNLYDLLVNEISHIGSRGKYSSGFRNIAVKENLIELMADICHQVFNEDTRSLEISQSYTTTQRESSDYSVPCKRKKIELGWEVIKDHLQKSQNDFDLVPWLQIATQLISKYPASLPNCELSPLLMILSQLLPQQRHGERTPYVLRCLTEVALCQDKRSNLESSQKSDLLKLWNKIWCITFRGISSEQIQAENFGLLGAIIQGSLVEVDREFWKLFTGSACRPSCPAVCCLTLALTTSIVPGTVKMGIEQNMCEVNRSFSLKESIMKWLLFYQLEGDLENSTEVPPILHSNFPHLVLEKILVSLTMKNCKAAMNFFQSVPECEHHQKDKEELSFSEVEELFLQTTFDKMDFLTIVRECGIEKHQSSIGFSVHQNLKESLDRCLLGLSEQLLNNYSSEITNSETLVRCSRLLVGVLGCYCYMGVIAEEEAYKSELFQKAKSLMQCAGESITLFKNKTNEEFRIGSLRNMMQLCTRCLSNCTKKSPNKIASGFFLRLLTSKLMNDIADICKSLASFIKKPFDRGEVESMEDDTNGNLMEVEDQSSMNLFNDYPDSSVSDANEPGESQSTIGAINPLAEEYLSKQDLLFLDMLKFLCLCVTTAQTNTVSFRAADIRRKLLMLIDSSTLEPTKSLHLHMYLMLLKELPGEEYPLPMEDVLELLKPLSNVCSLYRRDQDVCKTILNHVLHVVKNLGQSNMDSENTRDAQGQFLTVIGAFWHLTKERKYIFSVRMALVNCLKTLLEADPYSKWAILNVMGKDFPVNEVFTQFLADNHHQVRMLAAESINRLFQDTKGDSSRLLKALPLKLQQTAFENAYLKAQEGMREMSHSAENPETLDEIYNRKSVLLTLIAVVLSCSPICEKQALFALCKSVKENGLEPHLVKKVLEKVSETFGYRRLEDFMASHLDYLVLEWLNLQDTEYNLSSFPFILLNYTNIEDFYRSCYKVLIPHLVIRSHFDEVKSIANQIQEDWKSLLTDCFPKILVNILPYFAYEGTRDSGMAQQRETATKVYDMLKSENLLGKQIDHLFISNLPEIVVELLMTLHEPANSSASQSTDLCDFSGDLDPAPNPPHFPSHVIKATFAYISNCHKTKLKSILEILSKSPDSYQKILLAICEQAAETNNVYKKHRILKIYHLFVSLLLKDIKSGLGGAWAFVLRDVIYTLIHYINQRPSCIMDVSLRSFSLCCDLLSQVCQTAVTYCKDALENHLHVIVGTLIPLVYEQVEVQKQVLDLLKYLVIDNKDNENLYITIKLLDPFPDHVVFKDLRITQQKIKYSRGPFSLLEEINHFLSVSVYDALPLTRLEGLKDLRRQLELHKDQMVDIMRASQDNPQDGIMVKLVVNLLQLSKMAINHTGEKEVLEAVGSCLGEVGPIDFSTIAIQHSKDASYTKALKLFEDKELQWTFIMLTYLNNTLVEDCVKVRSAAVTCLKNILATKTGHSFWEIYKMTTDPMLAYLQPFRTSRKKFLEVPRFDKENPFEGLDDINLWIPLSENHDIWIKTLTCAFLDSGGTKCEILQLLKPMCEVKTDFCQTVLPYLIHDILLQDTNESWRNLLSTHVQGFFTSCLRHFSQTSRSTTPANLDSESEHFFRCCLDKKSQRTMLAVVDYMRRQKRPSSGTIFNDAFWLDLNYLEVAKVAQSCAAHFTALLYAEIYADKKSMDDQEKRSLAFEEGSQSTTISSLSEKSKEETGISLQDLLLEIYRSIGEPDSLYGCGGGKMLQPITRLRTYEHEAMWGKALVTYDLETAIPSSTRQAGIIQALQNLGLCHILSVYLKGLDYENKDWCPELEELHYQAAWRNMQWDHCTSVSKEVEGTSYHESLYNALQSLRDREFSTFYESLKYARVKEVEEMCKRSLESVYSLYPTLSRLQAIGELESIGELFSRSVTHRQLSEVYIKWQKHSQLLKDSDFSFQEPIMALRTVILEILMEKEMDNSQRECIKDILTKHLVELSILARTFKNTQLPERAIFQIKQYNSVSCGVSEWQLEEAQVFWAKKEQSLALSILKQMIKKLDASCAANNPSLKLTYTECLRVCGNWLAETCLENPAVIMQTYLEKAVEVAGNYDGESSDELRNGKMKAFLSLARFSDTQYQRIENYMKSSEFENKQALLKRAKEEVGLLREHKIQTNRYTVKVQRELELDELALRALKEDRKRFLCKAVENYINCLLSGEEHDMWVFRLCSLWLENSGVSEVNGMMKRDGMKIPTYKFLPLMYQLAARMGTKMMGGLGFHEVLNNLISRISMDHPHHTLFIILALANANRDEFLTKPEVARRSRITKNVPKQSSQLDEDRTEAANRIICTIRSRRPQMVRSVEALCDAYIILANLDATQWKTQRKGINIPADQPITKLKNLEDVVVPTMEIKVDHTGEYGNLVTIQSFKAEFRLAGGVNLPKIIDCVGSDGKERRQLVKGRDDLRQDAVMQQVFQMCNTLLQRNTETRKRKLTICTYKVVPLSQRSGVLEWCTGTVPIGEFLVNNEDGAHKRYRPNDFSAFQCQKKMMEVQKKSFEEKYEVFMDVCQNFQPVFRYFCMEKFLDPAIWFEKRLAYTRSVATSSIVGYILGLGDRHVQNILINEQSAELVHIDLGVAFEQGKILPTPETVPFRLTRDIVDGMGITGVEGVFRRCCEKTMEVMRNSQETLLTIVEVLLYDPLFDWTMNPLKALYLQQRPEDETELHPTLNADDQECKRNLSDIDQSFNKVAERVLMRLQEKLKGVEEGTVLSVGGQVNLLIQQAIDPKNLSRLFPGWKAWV
# Chain of UniProt P22676 (P22676 whole entry, looked up): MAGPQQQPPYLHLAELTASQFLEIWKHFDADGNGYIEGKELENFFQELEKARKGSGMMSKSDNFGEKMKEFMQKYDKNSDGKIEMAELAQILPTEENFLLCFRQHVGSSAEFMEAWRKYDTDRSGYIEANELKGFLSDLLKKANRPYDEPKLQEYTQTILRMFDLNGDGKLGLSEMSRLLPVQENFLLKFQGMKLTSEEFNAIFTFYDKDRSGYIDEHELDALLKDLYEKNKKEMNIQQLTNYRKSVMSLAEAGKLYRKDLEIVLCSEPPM
# Chain of UniProt O95067 (O95067 whole entry, looked up): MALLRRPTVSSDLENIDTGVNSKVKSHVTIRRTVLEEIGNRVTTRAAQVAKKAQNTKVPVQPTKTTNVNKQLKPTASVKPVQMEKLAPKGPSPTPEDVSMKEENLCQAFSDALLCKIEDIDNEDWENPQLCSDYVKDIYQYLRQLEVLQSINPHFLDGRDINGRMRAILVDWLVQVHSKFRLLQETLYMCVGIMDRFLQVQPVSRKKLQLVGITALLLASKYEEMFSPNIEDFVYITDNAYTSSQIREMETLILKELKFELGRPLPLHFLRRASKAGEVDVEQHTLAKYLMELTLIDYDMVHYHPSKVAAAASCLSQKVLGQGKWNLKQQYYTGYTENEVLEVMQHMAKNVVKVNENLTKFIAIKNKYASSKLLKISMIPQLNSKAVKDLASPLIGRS
# Chain of UniProt P08962 (P08962 whole entry, looked up): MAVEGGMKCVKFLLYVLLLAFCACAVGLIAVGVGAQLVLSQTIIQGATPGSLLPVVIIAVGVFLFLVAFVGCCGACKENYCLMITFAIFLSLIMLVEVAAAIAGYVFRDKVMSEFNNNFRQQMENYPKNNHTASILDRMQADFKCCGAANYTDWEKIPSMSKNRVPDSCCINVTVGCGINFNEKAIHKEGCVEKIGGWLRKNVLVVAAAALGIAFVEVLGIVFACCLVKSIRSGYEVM
Target,log2 fold change [1],log2 fold change [2],log2 fold change [3],log2 fold change [4],log2 fold change [5]
CELF2 isoform 3 (UniProt O95319),0.036,-0.028,-0.012,-0.041,0.033
CCDC47 (UniProt Q96A33),0.002,0.207 (active),0.026,0.011,-0.007
ATXN2 (UniProt F8WB05),0.013,0.011,0.271,0.115,-0.016
BTAF1 (UniProt O14981),0.01,-0.45 (active),0.003,-0.008,-0.031
ATP9B (UniProt O43861),0.013,0.012,0.005,-0.045,0
CALB2 (UniProt P22676),0.067,0.156,0.017,0.063,0.019
CCDC32 isoform 2 (UniProt Q9BV29),0.005,0.058,-0.044,0.009,-0.042
CCNB2 (UniProt O95067),0.01,-0.115,-0.079,-0.08,0.044
BRD2 isoform 2 (UniProt P25440),0.048,0.107,0.074,0.051,0.021
CENPQ (UniProt Q7L2Z9),-0.016,0.061,-0.014,0.028,0.047
BNIP1 (UniProt Q12981),-0.013,-0.049,0.066,-0.026,-0.051
ATR (UniProt Q13535),0.044,-0.131,0.509 (active),-0.01,0.046
CDK11B (UniProt P21127),0.009,-0.115,0.065,-0.023,0.255 (active)
C19orf54 (UniProt Q5BKX5),-0.052,-0.381 (active),-0.004,-0.006,0.009
CCNA2 (UniProt P20248),0.005,0.075,-0.06,-0.026,-0.011
CCNC (UniProt P24863),0.159,-0.001,0.338,-0.092,0.029
ATXN2 (UniProt Q99700),0.024,-0.282 (active),-0.01,-0.005,-0.008
CASC4 (UniProt Q6P4E1),-0.034,0.02,0.019,0.025,-0.029
CDK13 (UniProt Q14004),-0.089,-0.088,0.093,-0.012,-0.013
CAMKK2 (UniProt Q96RR4),0.081,-0.325 (active),0.074,-0.02,0.039
ATM (UniProt Q13315),0.058,-0.093,0.118,-0.033,0.036
BSDC1 (UniProt Q9NW68),-0.073,0.13,-0.018,0.024,-0.002
CD63 (UniProt P08962),-0.1,0.123,-0.039,-0.173,0.077
ATG7 (UniProt O95352),0.008,-0.47 (active),0.005,-0.005,0.001
